Measured values: the supplement of paper PMC9950053
Structures can show the parent of a compound that is named as a salt.

The compounds below were run on Danio rerio larvae (5 dpf) (assay: combined upward orientation toward moving lines (periods 7-14) minus DMSO control (percentage points); higher = more orientation with moving lines than DMSO larvae). Conditions: 10 µM; exposure time: 3 h pre-incubation + 3 h imaging.
Method: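 Wild-type 5 dpf zebrafish larvae (n=48 per drug, 96-well plates, 28.5 °C) were exposed to Tocris FDA-approved library compounds at 10 µM (0.1% DMSO) for 3 h before and 3 h during imaging. Images were taken every 6 s during visual (moving coloured lines) and acoustic stimuli, and larvae were tracked with the DeepLabCut-based Z-LaP Tracker. Each behavioural measure is the treated-group mean minus the DMSO vehicle control mean (n=844), in percentage points. This mapping covers compounds with 4-character plate codes.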

Row | SMILES | combined upward orientation toward moving lines
1 | O=C(Nc1c(Cl)cncc1Cl)c1ccc(OC(F)F)c(OCC2CC2)c1 [Roflumilast] | -2.52
2 | NS(=O)(=O)Cc1noc2ccccc12 [Zonisamide] | 1.75
3 | Nc1nc2c(ncn2COCCO)c(=O)[nH]1 [Acyclovir] | 0.15
4 | Cc1nc(Nc2ncc(C(=O)Nc3c(C)cccc3Cl)s2)cc(N2CCN(CCO)CC2)n1 [Dasatinib] | -11
5 | OCCOCCN1CCN(C2=Nc3ccccc3Sc3ccccc32)CC1 [Quetiapine hemifumarate] | -3.4
6 | CC(C)c1nc(N(C)S(C)(=O)=O)nc(-c2ccc(F)cc2)c1/C=C/[C@@H](O)C[C@@H](O)CC(=O)O [Rosuvastatin calcium] | 4.67
7 | COc1cc2nc(N3CCN(C(=O)C4COc5ccccc5O4)CC3)nc(N)c2cc1OC (stereo not given) [Doxazosin mesylate] | -11.6
8 | CN(C)CCC[C@@]1(c2ccc(F)cc2)OCc2cc(C#N)ccc21 [Escitalopram oxalate] | -1.11
9 | CCCc1nc2c(C)cc(-c3nc4ccccc4n3C)cc2n1Cc1ccc(-c2ccccc2C(=O)O)cc1 [Telmisartan] | -1.92
10 | COc1ccc(Cl)cc1C(=O)NCCc1ccc(S(=O)(=O)NC(=O)NC2CCCCC2)cc1 [Glibenclamide] | -10.9
11 | Nc1nc2[nH]cc(CCc3ccc(C(=O)N[C@@H](CCC(=O)O)C(=O)O)cc3)c2c(=O)[nH]1 [Pemetrexed] | -1.85
12 | CCc1c2c(nc3ccc(OC(=O)N4CCC(N5CCCCC5)CC4)cc13)-c1cc3c(c(=O)n1C2)COC(=O)[C@]3(O)CC | -3.82
13 | COc1ccc(C[C@@H](C)NC[C@H](O)c2ccc(O)c(NC=O)c2)cc1 [Arformoterol tartrate] | 0.636
14 | CC(C)c1ccc2oc3nc(N)c(C(=O)O)cc3c(=O)c2c1 [Amlexanox] | -5.36
15 | Cc1ccc(NC(=O)c2ccc(CN3CCN(C)CC3)cc2)cc1Nc1nccc(-c2cccnc2)n1 [Imatinib mesylate] | -1.28
16 | C[C@]12CCC(=O)C=C1CC[C@@H]1[C@@H]2[C@@H](O)C[C@@]2(C)[C@H]1CC[C@]2(O)C(=O)CO [Hydrocortisone] | 0.758
17 | COc1ccccc1OCCNCC(O)COc1cccc2[nH]c3ccccc3c12 (stereo not given) [Carvedilol] | -11.6
18 | CCCCC1=NC2(CCCC2)C(=O)N1Cc1ccc(-c2ccccc2-c2nnn[nH]2)cc1 [Irbesartan] | -8.87
19 | C/C(O)=C(\C#N)C(=O)Nc1ccc(C(F)(F)F)cc1 [Teriflunomide] | -3.07
20 | COCCCOc1cc(C[C@@H](C[C@H](N)[C@@H](O)C[C@H](C(=O)NCC(C)(C)C(N)=O)C(C)C)C(C)C)ccc1OC [Aliskiren hemifumarate] | -2.45

Row | SMILES | combined upward orientation toward moving lines
21 | CC1=Nc2ccc(Cl)cc2S(=O)(=O)N1 [Diazoxide] | -1.53
22 | CC#C[C@]1(O)CC[C@H]2[C@@H]3CCC4=CC(=O)CCC4=C3[C@@H](c3ccc(N(C)C)cc3)C[C@@]21C [Mifepristone] | 2.94
23 | C[C@]12CC[C@@H]3c4ccc(O)cc4C[C@@H](CCCCCCCCC[S+]([O-])CCCC(F)(F)C(F)(F)F)[C@H]3[C@@H]1CC[C@@H]2O (stereo not given in full) | 0.781
24 | NS(=O)(=O)c1cc(C(=O)O)c(NCc2ccco2)cc1Cl [Furosemide] | -2.41
25 | Nc1nc(Cl)nc2c1ncn2[C@@H]1O[C@H](CO)[C@@H](O)[C@@H]1F [Clofarabine] | -4.29
26 | CS(=O)(=O)CCNCc1ccc(-c2ccc3ncnc(Nc4ccc(OCc5cccc(F)c5)c(Cl)c4)c3c2)o1 [Lapatinib] | 1.75
27 | CN(CCOc1ccc(CC2SC(=O)NC2=O)cc1)c1ccccn1 (stereo not given) [Rosiglitazone] | -10.5
28 | COC(c1ccccc1)(c1ccccc1)[C@H](Oc1nc(C)cc(C)n1)C(=O)O [Ambrisentan] | -0.152
29 | CN1CCN(CCCN2c3ccccc3Sc3ccc(Cl)cc32)CC1 [Prochlorperazine dimaleate] | 0.242
30 | CC(=O)Oc1ccccc1C(=O)O [Aspirin] | -3.93
31 | NC(=O)N1c2ccccc2C=Cc2ccccc21 [Carbamazepine] | -1.82
32 | CN(C)CC/C=C1/c2ccccc2COc2ccc(CC(=O)O)cc21 [Olopatadine hydrochloride] | -3.54
33 | Cc1cccc(C)c1OCC(C)N (stereo not given) [Mexiletine hydrochloride] | -1.93
34 | Cc1ccc(O)c([C@H](CCN(C(C)C)C(C)C)c2ccccc2)c1 [Tolterodine L-tartrate] | 0.814
35 | CO[C@H]1/C=C/O[C@@]2(C)Oc3c(C)c(O)c4c(O)c(c5c(nc6cc(C)ccn65)c4c3C2=O)NC(=O)/C(C)=C\C=C\[C@H](C)[C@H](O)[C@@H](C)[C@@H](O)[C@@H](C)[C@H](OC(C)=O)[C@@H]1C [Rifaximin] | -3.95
36 | Clc1ccc(COC(Cn2ccnc2)c2ccc(Cl)cc2Cl)c(Cl)c1 (stereo not given) [Miconazole nitrate] | -3.31
37 | Nc1nc(F)nc2c1ncn2[C@@H]1O[C@H](CO)[C@@H](O)[C@@H]1O [Fludarabine] | -6.81
38 | C[C@H]1C[C@@H]2[C@H]([C@@H](O)C[C@@]3(C)[C@H]2CC[C@]3(O)C(=O)CO)[C@@]2(C)C=CC(=O)C=C12 [Methylprednisolone] | -7.43
39 | CCCCC(=O)N(Cc1ccc(-c2ccccc2-c2nnn[nH]2)cc1)[C@H](C(=O)O)C(C)C [Valsartan] | 2.9
40 | CC(C)c1nc(CN(C)C(=O)N[C@H](C(=O)N[C@@H](Cc2ccccc2)C[C@H](O)[C@H](Cc2ccccc2)NC(=O)OCc2cncs2)C(C)C)cs1 [Ritonavir] | -4.18
